# Results as given in the supplement of paper PMC6658780.
# Structures can show the parent of a compound that is named as a salt. ± gives the standard deviation of the averaged measurements.
# Assays:
# [1] = test system: Klebsiella pneumoniae KPC-119; experiment: percent growth inhibition of drug alone vs DMSO control; higher = more growth inhibition; details: antibiotic (0.125x MIC): none (0.1% DMSO)
# [2] = test system: Klebsiella pneumoniae NCTC-13439; experiment: as above; details: antibiotic (0.125x MIC): none (0.1% DMSO)
# [3] = test system: Klebsiella pneumoniae KPC-119; experiment: percent growth inhibition of drug + antibiotic vs DMSO control; higher = more growth inhibition
# [4] = test system: Klebsiella pneumoniae NCTC-13439; experiment: as above
# [5] = test system: Escherichia coli ATCC BAA-2469; experiment: as above; details: 7 µM
# Description: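 Prestwick drugs tested at 20 uM and 7 uM with an antibiotic at 0.125x MIC (16 mg/L when MIC >128 mg/L) against E. coli ATCC BAA-2469 (NDM-1) in CAMHB, 384-well plates, duplicate runs. Percent growth inhibition was computed from OD600 (24 h minus 0 h) relative to DMSO wells. Drug + DMSO-only wells are also given. […]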
# [6] = antibiotic (0.125x MIC): colistin, 7 µM
# [7] = antibiotic (0.125x MIC): gentamicin, 7 µM
# [8] = antibiotic (0.125x MIC): tigecycline, 7 µM
# [9] = antibiotic (0.125x MIC): colistin, 20 µM
# [10] = antibiotic (0.125x MIC): meropenem, 7 µM
# [11] = antibiotic (0.125x MIC): meropenem, 20 µM
# [12] = antibiotic (0.125x MIC): ciprofloxacin, 7 µM
# [13] = antibiotic (0.125x MIC): ciprofloxacin, 20 µM
# [14] = antibiotic (0.125x MIC): gentamicin, 20 µM
# [15] = antibiotic (0.125x MIC): tigecycline, 20 µM
# [16] = antibiotic (0.125x MIC): gentamicin
compound,measurement,setting,value
NC[C@@H]1O[C@H](O[C@H]2[C@@H](O)[C@H](O[C@@H]3[C@@H](O)[C@H](N)C[C@H](N)[C@H]3O[C@H]3O[C@H](CO)[C@@H](O)[C@H](O)[C@H]3N)O[C@@H]2CO)[C@H](N)[C@@H](O)[C@@H]1O [Paromomycin sulfate],percent growth inhibition of drug alone,[1]; 7 µM,-0.033 ± 0.073%
same,percent growth inhibition of drug alone,[1]; 20 µM,41.3 ± 0.58%
same,percent growth inhibition of drug alone,[2]; 7 µM,11.4 ± 2.6%
same,percent growth inhibition of drug alone,[2]; 20 µM,43.7 ± 12%
same,percent growth inhibition,[3]; [6],12.7 ± 6.7%
same,percent growth inhibition,[3]; [7],8.59 ± 1.5%
same,percent growth inhibition,[4]; [8],6.3 ± 3%
"CC(C)NCC(O)c1ccc(O)c(O)c1 (single isomer, unassigned; (-)) [(-)-Isoproterenol hydrochloride]",percent growth inhibition of drug alone,[1]; 7 µM,0.335 ± 1.6%
same,percent growth inhibition of drug alone,[1]; 20 µM,1.39 ± 1.6%
same,percent growth inhibition,[3]; [9],0.725 ± 1.5%
O=c1[nH]c(=O)n([C@H]2C[C@H](O)[C@@H](CO)O2)cc1F [Floxuridine],percent growth inhibition of drug alone,[1]; 7 µM,34.2 ± 2.8%
same,percent growth inhibition of drug alone,[1]; 20 µM,92.8 ± 5.4%
same,percent growth inhibition of drug alone,[2]; 7 µM,43.4 ± 0.88%
same,percent growth inhibition of drug alone,[2]; 20 µM,99.63 ± 0.17%
same,percent growth inhibition,[3]; [9],98.9 ± 1.5%
same,percent growth inhibition,[3]; [10],89.6 ± 10%
same,percent growth inhibition,[3]; [11],98.5 ± 1.4%
same,percent growth inhibition,[4]; [12],64.6 ± 15%
same,percent growth inhibition,[4]; [13],99.05 ± 0.42%
CC(Cc1cccc(C(F)(F)F)c1)NCCOC(=O)c1ccccc1 (stereo not given) [Benfluorex],percent growth inhibition of drug alone,[1]; 7 µM,1.43 ± 3%
same,percent growth inhibition of drug alone,[1]; 20 µM,-0.224 ± 0.36%
same,percent growth inhibition,[3]; [9],4.58 ± 2.8%
CN[C@@H]1[C@@H](O[C@H]2O[C@H](CO)[C@@H](N)[C@H](O)[C@H]2O)OC2C[C@@H](N)[C@@H](O[C@H]3[C@H](O)[C@@H](O)[C@H](N)C[C@@H]3N)OC2[C@@H]1O (stereo not given in full) [Apramycin],percent growth inhibition of drug alone,[1]; 7 µM,4.95 ± 5.6%
same,percent growth inhibition of drug alone,[1]; 20 µM,52.9 ± 1.4%
same,percent growth inhibition of drug alone,[2]; 7 µM,4.78 ± 15%
same,percent growth inhibition of drug alone,[2]; 20 µM,88 ± 17%
same,percent growth inhibition,[3]; [7],27.9 ± 0.46%
same,percent growth inhibition,[3]; [14],99.968 ± 0.004%
same,percent growth inhibition,[4]; [8],35.7 ± 13%
same,percent growth inhibition,[4]; [15],100 ± 0.19%
O=C(O)c1cn(-c2ccc(F)cc2)c2cc(N3CCNCC3)c(F)cc2c1=O [Sarafloxacin],percent growth inhibition of drug alone,[1]; 7 µM,56.9 ± 1.9%
same,percent growth inhibition of drug alone,[1]; 20 µM,98.9 ± 1.1%
same,percent growth inhibition of drug alone,[2]; 7 µM,19.6 ± 1.8%
same,percent growth inhibition of drug alone,[2]; 20 µM,98.4 ± 1.6%
same,percent growth inhibition,[3]; [7],99.81 ± 0.1%
same,percent growth inhibition,[3]; [14],99.82 ± 0.22%
same,percent growth inhibition,[3]; [10],99.613 ± 0.042%
same,percent growth inhibition,[3]; [11],83.6 ± 19%
same,percent growth inhibition,[4]; [12],59.24 ± 0.15%
same,percent growth inhibition,[4]; [13],99.59 ± 0.23%
same,percent growth inhibition,[4]; [8],50 ± 14%
same,percent growth inhibition,[4]; [15],99.57 ± 0.39%
CC(C)NC[C@H](O)COc1ccc(CC(N)=O)cc1 [(S)-(-)-Atenolol],percent growth inhibition of drug alone,[1]; 7 µM,0.932 ± 4.5%
same,percent growth inhibition of drug alone,[1]; 20 µM,-0.0403 ± 1.4%
same,percent growth inhibition,[3]; [9],-1.42 ± 6%
CN(C)c1ccc(O)c2c1C[C@H]1C[C@H]3[C@H](N(C)C)C(O)=C(C(N)=O)C(=O)[C@@]3(O)C(O)=C1C2=O [Minocycline hydrochloride],percent growth inhibition of drug alone,[1]; 7 µM,10.9 ± 1.6%
same,percent growth inhibition of drug alone,[1]; 20 µM,52.8 ± 2.3%
same,percent growth inhibition of drug alone,[2]; 7 µM,3.05 ± 3.2%
same,percent growth inhibition of drug alone,[2]; 20 µM,6.86 ± 3.9%
same,percent growth inhibition,[3]; [6],97.33 ± 0.15%
same,percent growth inhibition,[3]; [9],97.8 ± 1.9%
same,percent growth inhibition,[3]; [7],6.41 ± 2.8%
same,percent growth inhibition,[3]; [14],95.3 ± 1.8%
same,percent growth inhibition,[4]; [8],-1.9 ± 6.7%
same,percent growth inhibition,[4]; [15],49.8 ± 7.5%
COc1ccc2c(c1)c(CC(=O)OCC(=O)O)c(C)n2C(=O)c1ccc(Cl)cc1 [Acemetacin],percent growth inhibition,[5]; [16],2.64 ± 1.7%
CO[C@H]1/C=C/O[C@@]2(C)Oc3c(C)c(O)c4c(c3C2=O)C2=NC3(CCN(CC(C)C)CC3)NC2=C(NC(=O)/C(C)=C\C=C\[C@H](C)[C@H](O)[C@@H](C)[C@@H](O)[C@@H](C)[C@H](OC(C)=O)[C@@H]1C)C4=O [Rifabutin],percent growth inhibition of drug alone,[1]; 7 µM,8.64 ± 2.6%
same,percent growth inhibition of drug alone,[1]; 20 µM,73.8 ± 3.7%
same,percent growth inhibition of drug alone,[2]; 7 µM,5.74 ± 2.1%
same,percent growth inhibition,[3]; [6],97.8 ± 1.9%
same,percent growth inhibition,[3]; [9],98.1 ± 2.2%
same,percent growth inhibition,[3]; [7],41.8 ± 7%
same,percent growth inhibition,[3]; [14],99.4 ± 0.45%
same,percent growth inhibition,[3]; [11],99.645 ± 0.017%
same,percent growth inhibition,[4]; [12],21.5 ± 7.5%
same,percent growth inhibition,[4]; [15],30.9 ± 7.2%
CO[C@H]1/C=C/O[C@@]2(C)Oc3c(C)c(O)c4c(O)c(c(/C=N/N5CCN(C6CCCC6)CC5)c(O)c4c3C2=O)NC(=O)/C(C)=C\C=C\[C@H](C)[C@H](O)[C@@H](C)[C@@H](O)[C@@H](C)[C@H](OC(C)=O)[C@@H]1C [Rifapentine],percent growth inhibition of drug alone,[1]; 7 µM,2.17 ± 1.7%
same,percent growth inhibition of drug alone,[1]; 20 µM,34.82 ± 0.22%
same,percent growth inhibition of drug alone,[2]; 7 µM,6.76 ± 7.4%
same,percent growth inhibition of drug alone,[2]; 20 µM,11.1 ± 17%
same,percent growth inhibition,[3]; [9],93.01 ± 0.93%
same,percent growth inhibition,[3]; [7],4.75 ± 13%
same,percent growth inhibition,[4]; [8],14.7 ± 5.3%
same,percent growth inhibition,[4]; [15],42.9 ± 12%
O=C(O)CN(CCN(CC(=O)O)CC(=O)O)CCN(CC(=O)O)CC(=O)O [Pentetic acid],percent growth inhibition,[5]; antibiotic (0.125x MIC): meropenem,-3.74 ± 3.2%
OCCOCCN1CCN(C2=Nc3ccccc3Sc3ccccc32)CC1 [Quetiapine hemifumarate],percent growth inhibition of drug alone,[1]; 7 µM,-3.12 ± 4%
same,percent growth inhibition of drug alone,[1]; 20 µM,-3.25 ± 2.9%
same,percent growth inhibition of drug alone,[2]; 7 µM,-15.6 ± 19%
same,percent growth inhibition of drug alone,[2]; 20 µM,-5.29 ± 6.1%
same,percent growth inhibition,[3]; [9],-8.06 ± 1.8%
same,percent growth inhibition,[4]; [8],-9.2 ± 16%
same,percent growth inhibition,[4]; [15],-7.45 ± 10%
Oc1c(Cl)cc(Cl)c(Cl)c1Cc1c(O)c(Cl)cc(Cl)c1Cl [Hexachlorophene],percent growth inhibition of drug alone,[1]; 7 µM,0.779 ± 4.2%
same,percent growth inhibition of drug alone,[1]; 20 µM,18.8 ± 7.5%
same,percent growth inhibition,[3]; [6],4.52 ± 2.5%
CC1=C(/C=C/C(C)=C/C=C/C(C)=C/C(=O)O)C(C)(C)CCC1 [Retinoic acid],percent growth inhibition of drug alone,[1]; 7 µM,1.08 ± 2.4%
same,percent growth inhibition of drug alone,[1]; 20 µM,0.222 ± 2%
same,percent growth inhibition,[3]; [9],-10.3 ± 2.1%
CO[C@H]1/C=C/O[C@@]2(C)Oc3c(C)c(O)c4c(O)c(c5c(nc6cc(C)ccn65)c4c3C2=O)NC(=O)/C(C)=C\C=C\[C@H](C)[C@H](O)[C@@H](C)[C@@H](O)[C@@H](C)[C@H](OC(C)=O)[C@@H]1C [Rifaximin],percent growth inhibition of drug alone,[1]; 7 µM,18.5 ± 1.3%
same,percent growth inhibition of drug alone,[1]; 20 µM,71.9 ± 2.4%
same,percent growth inhibition of drug alone,[2]; 7 µM,1.28 ± 0.063%
same,percent growth inhibition of drug alone,[2]; 20 µM,17.5 ± 13%
same,percent growth inhibition,[3]; [6],99.23 ± 0.84%
same,percent growth inhibition,[4]; [12],-1.2 ± 3.8%
same,percent growth inhibition,[4]; [13],50.5 ± 1.9%
same,percent growth inhibition,[4]; [8],7.05 ± 5.2%
same,percent growth inhibition,[4]; [15],50.7 ± 4%
Nc1ccn([C@@H]2O[C@H](CO)[C@@H](O)C2(F)F)c(=O)n1 [Gemcitabine],percent growth inhibition,[5]; antibiotic (0.125x MIC): ciprofloxacin,23.1 ± 11%
CCCCNc1c(C(=O)OCC)c(C)nc2c1cnn2CC [Tracazolate hydrochloride],percent growth inhibition,[5]; [16],0.683 ± 0.77%
NS(=O)(=O)c1cc2c(cc1C(F)(F)F)NC(Cc1ccccc1)NS2(=O)=O (stereo not given) [Bendroflumethiazide],percent growth inhibition,[5]; [16],-0.966 ± 1.2%
